Rows were chosen to be rich in hits. Some 8.7% of all compounds tested hit in one or more screens of this group.
VACV Venus inh: qHTS for Stage-Specific Inhibitors of Vaccinia Orthopoxvirus: Venus Reporter Primary qHTS; Vaccinia virus Venus reporter expression, fluorescence; Potency, µM (titrated, usually from 36.5 µM), most hits filed as inhibitors; 330,000 compounds, 0.46% hits; calls by dose curve; tested in A549 cells; note: nearly all actives have a fitted effect of over 30% in size
Pf growth 48h: Primary qHTS for delayed death inhibitors of the malarial parasite plastid, 48 hour incubation. AID 504832, 2011. P. falciparum luciferase growth in erythrocytes, 48 h. 310,000 compounds, 5.9% hits. Potency, µM (highest dose often 28.7 µM), actives largely listed as inhibitors
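Erythrocytes infected with P. falciparum carrying an integrated firefly luciferase reporter (2% hematocrit, 0.1% parasitemia final) were exposed to compounds in RPMI 1640 with 0.5% Albumax at 37 C, 5% CO2. Growth inhibition was scored as reduced luminescence.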
Vaccinia mCherry: qHTS for Stage-Specific Inhibitors of Vaccinia Orthopoxvirus: mCherry Reporter Primary qHTS; 310,000 compounds, 0.63% hits; AID 720579, 2013; Potency, µM (highest dose often 36.5 µM), usual class: inhibitors; Vaccinia virus mCherry reporter infection, fluorescence; calls by dose curve; tested in A549 cells; note: nearly all actives have a fitted effect of over 35% in size
AMA1 RON2 block: qHTS for Inhibitors of AMA1-RON; Towards Development of Antimalarial Drug Lead: Primary Screen. Plasmodium falciparum AMA1 (3D7) - RON2 peptide interaction. AlphaScreen AMA1-biotinylated RON2 peptide binding. Potency, µM (doses to about 58.2 µM), hits mostly inhibitors. 360,000 compounds, 0.2% hits. AID 720542, 2013; note: nearly all actives have a fitted effect of over 45% in size
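AMA1 (3D7) with his tag at 25 nM final met compounds first, then biotinylated RON2 peptide at 25 nM; detection used donor plus acceptor beads, 10 µg/mL apiece, read by AlphaScreen after 30 min at room temperature.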
Pf growth 96h: Primary qHTS for delayed death inhibitors of the malarial parasite plastid, 96 hour incubation | P. falciparum luciferase reporter growth, 96 h | Potency, µM (series often up to 28.7 µM), actives largely listed as inhibitors | 320,000 compounds, 6.9% hits
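Parasite growth measured via integrated firefly luciferase reporter in P. falciparum. Infected erythrocytes at 2% hematocrit, 0.05% parasitemia final were treated 96 hours at 37 C under 5% CO2, and luminescence was read.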
Hits are given with their value; n = inactive; u = inconclusive; x = no result shown. Unless noted, calls come from the whole dose curve; as a rule, active = well fitted curve in the direction sought with a large enough effect; inconclusive = small, poorly fitted or top-dose-only effect, or another doubt; inactive = no such curve, though single readings can be large; an effect the other way counts as inactive or inconclusive.

SMILES	VACV Venus inh	Pf growth 48h	Vaccinia mCherry	AMA1 RON2 block	Pf growth 96h
Cc1ccc(S(=O)(=O)Nc2cc3c(cc2C)n(C)c(=O)c(=O)n3C)c(C)c1	n	x	n	x	x
CC(C)C(c1nnnn1C(C)(C)C)N1CCOCC1 (stereo not drawn)	n	n	n	u	n
COc1ccc2c(c1)N(C)/C(=C/c1cccc[n+]1C)S2	x	0.37µM	x	n	u
CCCOC(C(=O)OC1CCN(C)CC1)(c1ccccc1)c1ccccc1	x	12µM	x	x	12µM
Cc1ccc(C)c(N(C(=O)c2snc(C(N)=O)c2N)C(C(=O)NCC2CCCO2)c2ccc(C)o2)c1 (stereo not drawn)	n	u	n	n	n
COc1ccc(N2CC(NC(=O)COc3ccc4ccccc4c3)CC2=O)cc1OC (stereo not drawn)	n	x	n	x	x
CCc1cc2c(=O)n(Cc3ccco3)c(SCC(=O)NCC3CCCO3)nc2s1 (stereo not drawn)	n	u	n	n	n
Cc1ccsc1C(=O)N(Cc1nnc(-c2ccccc2Cl)o1)C1CC1	n	u	n	n	u
Cc1sc2ncnc(SCC(=O)N(C(C)C)C(C)C)c2c1C	n	n	n	n	n
CCN(CC)CCNC(=O)c1cc2c(-c3cccc(OC)c3)nn(C)c2s1	n	1.5µM	n	n	u
CC(C)C[C@H](NC(=O)c1[nH]cnc1C(=O)Nc1ccc(CNC(=O)OC(C)(C)C)cc1)C(=O)OCc1ccccc1	n	11.7µM	n	n	u
O=C(CSCc1c(Cl)cccc1Cl)NCc1ccco1	n	u	x	n	13µM
CCN1CCN(c2cc(C)c3cc(NC(=O)c4ccc(OC)c(OC)c4)ccc3n2)CC1	n	x	u	n	n
Cc1cc(C)c[n+](CC(=O)c2ccc(-c3ccccc3)cc2)c1	n	u	n	n	15µM
CC(=O)c1cccc(NCC(=O)Nc2cccc(S(=O)(=O)N3CCCCC3)c2)c1	n	u	n	n	u
CCc1ccc(OCC(=O)NC2CC(C)(C)NC(C)(C)C2)cc1	n	u	n	n	6.6µM
c1ccc(OCCSc2nc3ccccc3[nH]2)cc1	n	u	x	n	7.4µM
COc1ccc(CN(C)C(=O)c2cc(-c3ccccc3)nc3ccc(C)cc23)c(OC)c1OC	n	8.28µM	u	n	u
COc1cc(OC)cc(C(=O)N[C@H](C(=O)Nc2ccccc2N2CCOCC2)C(C)C)c1	x	x	x	n	8.3µM
Cc1ccc(-c2csc3ncnc(N4CCN(Cc5ccccc5)CC4)c23)cc1	x	u	x	n	u
COc1cc(SSc2cc(OC)cc([N+](=O)[O-])c2N)c(N)c([N+](=O)[O-])c1	x	u	x	u	9.3µM
CCc1ccc(OCC(=O)NNC(=O)c2cnccn2)c(Br)c1	x	10µM	x	n	u
Cc1ccc(NC(=O)CNc2cccc(S(=O)(=O)N3CCOCC3)c2)cc1F	n	10.4µM	n	n	6.57µM
CCN1CCN(c2ccc([N+](=O)[O-])c(Sc3nc4ccccc4[nH]3)c2)CC1	n	u	n	n	2.62µM
COC(=O)C(CCSC)NC(=O)c1c(C)oc2ncn(CC(C)C)c(=O)c12 (stereo not drawn)	n	x	n	x	x
SMILES	VACV Venus inh	Pf growth 48h	Vaccinia mCherry	AMA1 RON2 block	Pf growth 96h
COc1cccc(CN(C)C(=O)c2cc(-c3ccc(OC)c(OC)c3)nc3ccccc23)c1	n	n	n	n	n
Cc1ccc(O)c(NC(=O)CCC2CCCCC2)c1	u	u	u	n	13µM
Cc1ccc(C(=O)/C=C\C(=O)c2ccc(C)cc2)cc1	n	n	n	n	n
Cc1ccc(NC(=O)Cn2c(=O)c3cc(Cl)ccc3n3nncc23)cc1	n	x	n	x	x
CCN(CC)CCNC(=O)/C(=C\c1cccn1C)NC(=O)c1cccs1	n	n	n	n	1.9µM
CC(C)n1c(NCc2ccccc2O)nc2ccccc21	n	u	n	n	n

Source: PubChem
